Holding throughout (test): DAPPL (digital affinity profiling via proximity ligation, sequencing); 10 mM Tris-HCl pH 7.5, 50 mM NaCl, 1 mM DTT, 4% glycerol, room temperature, 30 min; GST-TFs on glutathione beads, 16-mer random dsDNA library, 0.1% formaldehyde crosslink after washing; high values mean tight binding
The target in one assay is T1, FEV (Homo sapiens, UniProt Q99581 1-238).
T1 sequence: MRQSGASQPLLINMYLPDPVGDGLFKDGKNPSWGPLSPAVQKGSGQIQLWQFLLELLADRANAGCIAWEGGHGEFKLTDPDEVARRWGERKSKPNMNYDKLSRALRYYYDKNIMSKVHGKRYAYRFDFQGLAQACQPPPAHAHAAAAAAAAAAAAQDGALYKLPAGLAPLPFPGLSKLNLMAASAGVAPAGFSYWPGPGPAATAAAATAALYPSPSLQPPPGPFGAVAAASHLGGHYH
Particulars: protein: recombinant; tags: N-terminal GST; dsDNA, one strand shown. The essentials: (§1)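 Beads coated with glutathione captured GST-fused human transcription factors that had been expressed in yeast, and the factors were then given DNA barcodes and pooled with a tag-only sample. The pools were incubated with 200 nmole of a random double-stranded 16-mer DNA library in Tris/NaCl/DTT/glycerol buffer for 30 min at room temperature, washed, crosslinked with 0.1% formaldehyde and proximity-ligated with BsaI/T4 ligase at 37 °C for 1 h. PCR amplification and Illumina NextSeq500 sequencing came last. Binding signal is each hexamer's read frequency for a factor divided by its frequency for the tag-only sample.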

A further assay concerns the target ETV5 (Homo sapiens, UniProt P41161 1-510). Particulars: protein: recombinant; tags: N-terminal GST; dsDNA, one strand shown. In a few lines: as §1
The target of the next assay is HSF1 (Homo sapiens, UniProt Q00613 1-529). Particulars: protein: recombinant; tags: N-terminal GST; chain copies: 3; dsDNA, one strand shown. In a few lines:
as §1

The target in a further assay is T2, SPIC (Homo sapiens, UniProt Q8N5J4 1-248).
T2 sequence: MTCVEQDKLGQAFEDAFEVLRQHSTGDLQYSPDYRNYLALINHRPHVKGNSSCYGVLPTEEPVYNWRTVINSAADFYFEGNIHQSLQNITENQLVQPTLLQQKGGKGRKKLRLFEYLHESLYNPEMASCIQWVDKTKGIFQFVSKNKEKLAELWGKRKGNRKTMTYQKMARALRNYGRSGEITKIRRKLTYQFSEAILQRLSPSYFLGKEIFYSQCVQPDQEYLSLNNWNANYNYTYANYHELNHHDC
Particulars: protein: recombinant; tags: N-terminal GST; dsDNA, one strand shown. In a few lines:
as §1

A further assay concerns the target ELF4 (Homo sapiens, UniProt Q99607 1-663). Particulars: protein: recombinant; tags: N-terminal GST; dsDNA, one strand shown. The essentials:
as §1

The target of another assay is T3, ELK4 (Homo sapiens, UniProt P28324-2 1-405).
T3 sequence: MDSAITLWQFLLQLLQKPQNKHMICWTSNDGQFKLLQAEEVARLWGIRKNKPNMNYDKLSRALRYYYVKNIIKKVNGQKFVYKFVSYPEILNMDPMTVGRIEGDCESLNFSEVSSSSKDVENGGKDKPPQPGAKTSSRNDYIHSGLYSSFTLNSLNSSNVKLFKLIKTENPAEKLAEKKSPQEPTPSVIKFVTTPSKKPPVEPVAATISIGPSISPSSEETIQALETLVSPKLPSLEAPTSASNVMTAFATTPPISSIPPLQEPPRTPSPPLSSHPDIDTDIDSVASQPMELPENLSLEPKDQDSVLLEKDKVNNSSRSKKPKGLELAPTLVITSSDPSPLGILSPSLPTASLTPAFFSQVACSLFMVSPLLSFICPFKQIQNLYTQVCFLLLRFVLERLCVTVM
Particulars: protein: recombinant; tags: N-terminal GST; dsDNA, one strand shown. The essentials: as §1

Another assay concerns the target T4, ETV2 (Homo sapiens, UniProt O00321 1-342).
T4 sequence: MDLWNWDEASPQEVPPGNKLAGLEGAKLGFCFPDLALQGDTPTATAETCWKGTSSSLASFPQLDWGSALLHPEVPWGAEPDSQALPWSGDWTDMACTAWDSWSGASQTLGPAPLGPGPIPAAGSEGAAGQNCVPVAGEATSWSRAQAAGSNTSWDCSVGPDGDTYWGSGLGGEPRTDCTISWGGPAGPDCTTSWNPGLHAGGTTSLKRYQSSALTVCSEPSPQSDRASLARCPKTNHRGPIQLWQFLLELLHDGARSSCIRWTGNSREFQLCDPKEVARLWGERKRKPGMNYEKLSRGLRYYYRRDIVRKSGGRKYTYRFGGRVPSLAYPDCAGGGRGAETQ
Particulars: protein: recombinant; tags: N-terminal GST; dsDNA, one strand shown. The essentials:
as §1

A further assay has as its target T5, ELF3 (Homo sapiens, UniProt P78545 1-371).
T5 sequence: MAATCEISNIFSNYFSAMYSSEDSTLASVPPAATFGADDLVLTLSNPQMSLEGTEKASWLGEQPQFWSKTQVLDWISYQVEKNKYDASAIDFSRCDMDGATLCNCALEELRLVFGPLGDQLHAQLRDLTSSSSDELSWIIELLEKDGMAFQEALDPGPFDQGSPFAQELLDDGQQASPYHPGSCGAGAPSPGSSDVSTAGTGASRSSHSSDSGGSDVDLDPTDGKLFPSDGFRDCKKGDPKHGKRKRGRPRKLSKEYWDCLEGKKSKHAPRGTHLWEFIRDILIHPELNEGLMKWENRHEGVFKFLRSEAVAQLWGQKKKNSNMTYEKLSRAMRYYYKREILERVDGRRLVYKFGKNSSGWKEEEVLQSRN
Particulars: protein: recombinant; tags: N-terminal GST; dsDNA, one strand shown. In a few lines:
as §1

The target in a further assay is CRX (Homo sapiens, UniProt O43186 1-299). Particulars: protein: recombinant; tags: N-terminal GST; dsDNA, one strand shown. In a few lines: as §1
CRX, sequence (O43186 whole entry): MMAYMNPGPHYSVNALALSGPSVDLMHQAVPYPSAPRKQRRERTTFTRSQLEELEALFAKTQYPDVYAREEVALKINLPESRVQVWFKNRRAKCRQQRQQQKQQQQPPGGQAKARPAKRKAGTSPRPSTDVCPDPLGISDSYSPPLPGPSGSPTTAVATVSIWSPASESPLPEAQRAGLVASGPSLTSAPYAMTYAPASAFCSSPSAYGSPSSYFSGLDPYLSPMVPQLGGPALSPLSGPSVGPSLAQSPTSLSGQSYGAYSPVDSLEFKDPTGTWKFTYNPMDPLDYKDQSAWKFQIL
The next assay deals with ETV1 (Homo sapiens, UniProt P50549 1-477). Particulars: protein: recombinant; tags: N-terminal GST; dsDNA, one strand shown. The essentials:
as §1

Another assay deals with T6, ERF (Homo sapiens, UniProt P50548 1-548).
T6 sequence: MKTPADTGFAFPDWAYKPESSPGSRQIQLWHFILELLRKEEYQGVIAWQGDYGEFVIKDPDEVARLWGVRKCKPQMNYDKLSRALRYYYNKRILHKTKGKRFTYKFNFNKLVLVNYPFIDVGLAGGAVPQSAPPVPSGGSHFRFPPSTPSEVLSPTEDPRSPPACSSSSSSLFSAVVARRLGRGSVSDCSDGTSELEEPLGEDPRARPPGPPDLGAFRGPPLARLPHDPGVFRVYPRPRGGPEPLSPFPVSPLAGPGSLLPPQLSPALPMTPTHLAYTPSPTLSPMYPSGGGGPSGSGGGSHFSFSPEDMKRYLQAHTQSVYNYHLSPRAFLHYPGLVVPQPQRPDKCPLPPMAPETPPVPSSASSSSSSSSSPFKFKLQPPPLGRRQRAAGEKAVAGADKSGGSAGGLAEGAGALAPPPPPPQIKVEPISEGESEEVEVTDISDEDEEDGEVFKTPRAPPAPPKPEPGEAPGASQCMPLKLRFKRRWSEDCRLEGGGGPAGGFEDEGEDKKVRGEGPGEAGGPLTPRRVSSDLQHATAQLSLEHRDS
Particulars: protein: recombinant; tags: N-terminal GST; dsDNA, one strand shown. In a few lines: as §1

The target in another assay is T7, ETV3L (Homo sapiens, UniProt Q6ZN32 1-361).
T7 sequence: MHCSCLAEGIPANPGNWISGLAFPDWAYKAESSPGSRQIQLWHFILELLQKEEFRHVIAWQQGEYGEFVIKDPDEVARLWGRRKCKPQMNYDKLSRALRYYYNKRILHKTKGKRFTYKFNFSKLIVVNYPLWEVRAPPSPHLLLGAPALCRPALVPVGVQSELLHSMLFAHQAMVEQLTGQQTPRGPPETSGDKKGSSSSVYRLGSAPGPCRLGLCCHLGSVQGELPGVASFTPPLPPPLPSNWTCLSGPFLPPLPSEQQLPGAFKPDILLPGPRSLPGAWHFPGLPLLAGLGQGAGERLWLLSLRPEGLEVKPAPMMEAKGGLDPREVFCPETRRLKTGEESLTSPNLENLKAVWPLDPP
Particulars: protein: recombinant; tags: N-terminal GST; dsDNA, one strand shown. The essentials: as §1

Another assay concerns the target T8, ETS2 (Homo sapiens, UniProt P15036 1-469).
T8 sequence: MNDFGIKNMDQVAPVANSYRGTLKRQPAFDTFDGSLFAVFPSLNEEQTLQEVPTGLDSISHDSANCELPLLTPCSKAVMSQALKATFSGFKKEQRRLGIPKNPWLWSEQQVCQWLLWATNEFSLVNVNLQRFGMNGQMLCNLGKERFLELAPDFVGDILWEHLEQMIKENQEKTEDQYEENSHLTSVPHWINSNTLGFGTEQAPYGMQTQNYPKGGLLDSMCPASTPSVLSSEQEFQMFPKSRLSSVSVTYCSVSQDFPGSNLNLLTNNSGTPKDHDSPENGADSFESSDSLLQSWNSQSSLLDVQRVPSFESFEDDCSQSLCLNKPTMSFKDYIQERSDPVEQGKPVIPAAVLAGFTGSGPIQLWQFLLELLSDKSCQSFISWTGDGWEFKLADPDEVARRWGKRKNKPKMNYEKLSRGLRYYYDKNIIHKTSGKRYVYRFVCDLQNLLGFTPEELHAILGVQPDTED
Particulars: protein: recombinant; tags: N-terminal GST; dsDNA, one strand shown. The essentials: as §1

A further assay deals with T9, SPDEF (Homo sapiens, UniProt O95238 1-335).
T9 sequence: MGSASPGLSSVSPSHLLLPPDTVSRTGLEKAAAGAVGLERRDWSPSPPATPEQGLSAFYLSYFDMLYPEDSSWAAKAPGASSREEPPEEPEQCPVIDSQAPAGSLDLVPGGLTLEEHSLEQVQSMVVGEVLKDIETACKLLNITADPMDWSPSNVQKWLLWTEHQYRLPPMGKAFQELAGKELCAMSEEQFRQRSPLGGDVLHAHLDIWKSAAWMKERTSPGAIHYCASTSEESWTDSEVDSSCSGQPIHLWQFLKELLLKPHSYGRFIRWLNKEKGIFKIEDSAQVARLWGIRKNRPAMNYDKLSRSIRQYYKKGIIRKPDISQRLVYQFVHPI
Particulars: protein: recombinant; tags: N-terminal GST; dsDNA, one strand shown. In a few lines:
as §1

In another assay the target is T10, ETV7 (Homo sapiens, UniProt Q9Y603 1-341).
T10 sequence: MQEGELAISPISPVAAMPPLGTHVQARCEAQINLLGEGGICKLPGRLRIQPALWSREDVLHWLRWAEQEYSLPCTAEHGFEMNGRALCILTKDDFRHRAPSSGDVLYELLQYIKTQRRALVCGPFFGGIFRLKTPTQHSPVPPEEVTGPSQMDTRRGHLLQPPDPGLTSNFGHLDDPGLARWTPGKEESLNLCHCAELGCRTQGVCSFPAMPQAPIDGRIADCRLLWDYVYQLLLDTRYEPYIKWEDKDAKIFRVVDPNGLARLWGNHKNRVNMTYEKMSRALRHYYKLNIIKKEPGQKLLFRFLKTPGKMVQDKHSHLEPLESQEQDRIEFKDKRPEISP
Particulars: protein: recombinant; tags: N-terminal GST; dsDNA, one strand shown. In a few lines:
as §1

The target of a further assay is T11, ELF5 (Homo sapiens, UniProt Q9UKW6-2 1-255).
T11 sequence: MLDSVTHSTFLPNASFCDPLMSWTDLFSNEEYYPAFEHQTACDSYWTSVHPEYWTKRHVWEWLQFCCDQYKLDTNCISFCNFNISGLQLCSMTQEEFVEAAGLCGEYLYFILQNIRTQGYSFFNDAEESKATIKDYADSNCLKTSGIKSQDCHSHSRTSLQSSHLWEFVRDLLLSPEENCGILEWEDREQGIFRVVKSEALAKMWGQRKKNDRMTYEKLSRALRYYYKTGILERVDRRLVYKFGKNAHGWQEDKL
Particulars: protein: recombinant; tags: N-terminal GST; dsDNA, one strand shown. The essentials: as §1

The next assay deals with T12, ETV3 (Homo sapiens, UniProt P41162-2 1-143).
T12 sequence: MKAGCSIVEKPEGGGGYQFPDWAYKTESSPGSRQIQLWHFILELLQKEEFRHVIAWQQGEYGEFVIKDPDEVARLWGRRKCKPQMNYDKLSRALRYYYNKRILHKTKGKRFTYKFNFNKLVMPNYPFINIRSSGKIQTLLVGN
Particulars: protein: recombinant; tags: N-terminal GST; dsDNA, one strand shown. The essentials:
as §1

Another assay has as its target ETV6 (Homo sapiens, UniProt P41212 1-452). Particulars: protein: recombinant; tags: N-terminal GST; dsDNA, one strand shown. The essentials: as §1

This is an account of results in PMC7862700, “An all-to-all approach to the identification of sequence-specific readers for epigenetic DNA modifications on cytosine”.

ETV6, sequence (P41212 whole entry): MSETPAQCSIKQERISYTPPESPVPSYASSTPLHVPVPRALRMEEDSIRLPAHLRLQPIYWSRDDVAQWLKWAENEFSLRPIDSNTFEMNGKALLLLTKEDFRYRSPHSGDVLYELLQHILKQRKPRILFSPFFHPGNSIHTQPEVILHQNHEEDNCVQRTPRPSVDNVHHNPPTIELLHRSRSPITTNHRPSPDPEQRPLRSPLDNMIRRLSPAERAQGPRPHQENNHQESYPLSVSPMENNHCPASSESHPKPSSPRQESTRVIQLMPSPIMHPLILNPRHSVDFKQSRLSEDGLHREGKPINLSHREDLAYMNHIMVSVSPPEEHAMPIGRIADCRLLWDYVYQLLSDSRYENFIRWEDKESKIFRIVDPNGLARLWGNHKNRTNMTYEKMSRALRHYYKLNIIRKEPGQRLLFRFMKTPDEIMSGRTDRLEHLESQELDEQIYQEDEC
ETV1, sequence (P50549 whole entry): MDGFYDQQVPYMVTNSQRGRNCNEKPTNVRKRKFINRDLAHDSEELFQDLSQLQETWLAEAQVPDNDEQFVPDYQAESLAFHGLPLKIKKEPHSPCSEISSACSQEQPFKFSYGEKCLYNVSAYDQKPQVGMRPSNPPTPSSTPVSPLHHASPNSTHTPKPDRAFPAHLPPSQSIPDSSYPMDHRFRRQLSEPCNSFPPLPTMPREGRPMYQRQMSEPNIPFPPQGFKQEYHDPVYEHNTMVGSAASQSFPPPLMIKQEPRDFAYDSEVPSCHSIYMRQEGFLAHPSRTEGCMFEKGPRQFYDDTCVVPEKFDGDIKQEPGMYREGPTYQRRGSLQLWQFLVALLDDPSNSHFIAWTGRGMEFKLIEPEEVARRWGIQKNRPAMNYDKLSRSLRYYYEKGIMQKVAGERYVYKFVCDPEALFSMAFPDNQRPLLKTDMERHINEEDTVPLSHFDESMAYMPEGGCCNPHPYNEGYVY
ETV5, sequence (P41161 whole entry): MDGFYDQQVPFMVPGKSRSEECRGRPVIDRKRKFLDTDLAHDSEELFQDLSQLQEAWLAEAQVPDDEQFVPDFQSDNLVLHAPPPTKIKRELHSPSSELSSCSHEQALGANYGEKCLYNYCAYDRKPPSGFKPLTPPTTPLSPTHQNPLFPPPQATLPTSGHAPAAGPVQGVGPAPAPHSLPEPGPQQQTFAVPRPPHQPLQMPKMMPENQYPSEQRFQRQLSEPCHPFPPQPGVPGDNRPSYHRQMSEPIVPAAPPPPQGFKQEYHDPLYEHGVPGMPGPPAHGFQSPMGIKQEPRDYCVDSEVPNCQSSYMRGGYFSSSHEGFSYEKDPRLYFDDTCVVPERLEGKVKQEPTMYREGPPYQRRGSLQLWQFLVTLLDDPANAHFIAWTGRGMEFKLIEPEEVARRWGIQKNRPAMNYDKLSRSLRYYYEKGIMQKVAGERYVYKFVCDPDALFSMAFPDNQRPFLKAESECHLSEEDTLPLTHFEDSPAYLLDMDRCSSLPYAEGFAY
HSF1, sequence (Q00613 whole entry): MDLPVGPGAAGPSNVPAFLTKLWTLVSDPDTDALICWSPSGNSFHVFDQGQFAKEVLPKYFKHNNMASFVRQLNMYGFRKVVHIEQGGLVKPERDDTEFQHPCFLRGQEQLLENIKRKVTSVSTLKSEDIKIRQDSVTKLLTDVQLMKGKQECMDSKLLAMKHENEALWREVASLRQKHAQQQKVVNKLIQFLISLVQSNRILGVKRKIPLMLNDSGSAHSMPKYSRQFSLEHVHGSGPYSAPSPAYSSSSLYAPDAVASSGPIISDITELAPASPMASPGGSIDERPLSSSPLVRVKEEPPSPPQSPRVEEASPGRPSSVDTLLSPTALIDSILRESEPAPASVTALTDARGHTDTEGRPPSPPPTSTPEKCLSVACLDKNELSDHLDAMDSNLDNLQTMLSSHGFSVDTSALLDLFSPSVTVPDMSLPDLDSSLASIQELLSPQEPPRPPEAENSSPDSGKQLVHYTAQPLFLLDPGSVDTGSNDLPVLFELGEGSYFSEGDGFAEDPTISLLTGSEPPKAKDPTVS
ELF4, sequence (Q99607 whole entry): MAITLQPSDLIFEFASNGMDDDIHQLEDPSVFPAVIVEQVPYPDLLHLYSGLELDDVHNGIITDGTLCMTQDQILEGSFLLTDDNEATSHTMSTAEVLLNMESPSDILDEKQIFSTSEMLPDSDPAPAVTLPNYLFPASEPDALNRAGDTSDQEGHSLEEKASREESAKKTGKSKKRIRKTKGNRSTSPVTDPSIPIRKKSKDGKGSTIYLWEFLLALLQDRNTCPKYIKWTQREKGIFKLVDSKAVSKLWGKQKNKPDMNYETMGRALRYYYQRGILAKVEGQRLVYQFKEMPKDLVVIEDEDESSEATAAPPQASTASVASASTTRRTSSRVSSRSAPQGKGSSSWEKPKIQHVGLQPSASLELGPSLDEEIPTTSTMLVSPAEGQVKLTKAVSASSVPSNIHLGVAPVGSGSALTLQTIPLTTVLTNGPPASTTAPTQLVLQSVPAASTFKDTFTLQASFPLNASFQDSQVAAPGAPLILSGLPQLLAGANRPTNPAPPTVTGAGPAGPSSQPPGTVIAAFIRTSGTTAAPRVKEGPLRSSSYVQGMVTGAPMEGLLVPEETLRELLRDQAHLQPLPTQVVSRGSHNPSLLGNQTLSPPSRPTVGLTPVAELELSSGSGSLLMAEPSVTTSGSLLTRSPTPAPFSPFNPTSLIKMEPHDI

Consider TTTGAT, for which the binding signal with FEV was 1.17 fold enrichment (6-mer frequency, TF over GST control); with ETV5, 1.23 fold enrichment (6-mer frequency, TF over GST control); with HSF1, 1.37 fold enrichment (6-mer frequency, TF over GST control); in the assay with SPIC, 1.26 fold enrichment (6-mer frequency, TF over GST control); in the assay with ELF4 it was 1.22 fold enrichment (6-mer frequency, TF over GST control); with ELK4 it was 1.2 fold enrichment (6-mer frequency, TF over GST control). Moreover, the binding signal in the assay with ETV2 was 1.22 fold enrichment (6-mer frequency, TF over GST control); with ELF3, 1.18 fold enrichment (6-mer frequency, TF over GST control); with CRX, 1.6 fold enrichment (6-mer frequency, TF over GST control); in the assay with ETV1, 1.25 fold enrichment (6-mer frequency, TF over GST control); with ERF, 1.21 fold enrichment (6-mer frequency, TF over GST control); with ETV3L it was 1.28 fold enrichment (6-mer frequency, TF over GST control). Also, the binding signal was 1.26 fold enrichment (6-mer frequency, TF over GST control) with ETS2; 1.12 fold enrichment (6-mer frequency, TF over GST control) with SPDEF; 1.28 fold enrichment (6-mer frequency, TF over GST control) in the assay with ETV7; 1.26 fold enrichment (6-mer frequency, TF over GST control) with ELF5; 1.32 fold enrichment (6-mer frequency, TF over GST control) in the assay with ETV3; 1.26 fold enrichment (6-mer frequency, TF over GST control) in the assay with ETV6.
